Five compounds from PubChem BioAssay can be followed below.

Where “and” joins values, the source holds several entries; their conditions need not be identical. Equal values may be shown once. Results filed as inconclusive are left out. Calls of active or inactive are those of the source.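 Rule for the calls, unless noted: active = compounds whose cell count with miR-34 switched on is under 0.7 times the count with it off; inactive = the rest.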

For orientation: remaining activity means the signal under treatment as a percentage of the control signal. By viability is commonly meant a per cent measure of how many cells are alive, often set against a control.

Experiment [1] in a line: Wnt pathway potentiators raising nuclear beta-catenin – imaging, WNT3A-conditioned medium, mouse C2C12, NPC library, primary screen (AID 1117326; in the data active = nuclear beta-catenin stimulation mostly above about 4.2%, no sharp cut-off; inactive = mostly below about 10%). The settings on record: stronger effect = higher value.
The nature of experiment [2]: stimulators of insulin release from INS-1E, primary screen, cell-based, 5 mM glucose, NPC library (AID 1117329;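 active = compound raises insulin release from rat beta cells at 5 mM glucose, no numeric limit stated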). The conditions noted are these: rat INS-1E insulin secretion, at 10 µM, stronger effect = higher value.
A short description of experiment [3]: growth inhibition of GSK3B-pretreated HCT116 cells – cell-based, CellTiter-Glo, 0.2 to 20 µM (AID 1117336;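 active = compounds lowering colon cancer cell viability after pretreatment blocking the GSK3B kinase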). The conditions noted are these: HCT116 viability after GSK3B inhibitor, at 20 µM, stronger effect = higher value.
Experiment [4] can be described thus: inhibition of endothelial tube formation, primary screen, imaging, VEGF stimulated, CD31 staining, tube area, NPC library (AID 1117340;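 active = compound that reduces growth-factor-driven endothelial tube area in a mixed cell culture, no cutoff stated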). The settings on record: VEGF-stimulated ADSC/ECFC co-culture, at 10 µM, stronger effect = higher value.
Experiment [5] can be described thus: GLP1 release stimulators, primary, NCI-H716, NPC library (AID 1117341;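 active = compound raises GLP1 secretion from the human gut endocrine cells, with no numeric limit stated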). The conditions noted are these: NCI-H716 cells, at 10 µM, stronger effect = higher value.
Experiment [6] is described as follows: HCT116 colon cancer cell growth inhibition, primary screen, CellTiter-Glo luminescence, NPC library (AID 1117342;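 active = compounds that lower survival of HCT116 colon cancer cells in the luminescence readout, no numeric limit stated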). The settings on record: at 20 µM (top of the series). On the technique in general: ATP-based viability assays read luminescence as a measure of living cells.
A short description of experiment [7]: reduced SW480 viability measured with CellTiter-Glo, NPC library, primary (AID 1117343;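 active = compounds that lower viability of the colon cancer cells in the luminescence readout, with no numeric limit stated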). The settings on record: CellTiter-Glo luminescence; at 20 µM (top of the series) unless noted.
A short description of experiment [8]: NPC library primary testing for decreased DLD-1 cell viability via CellTiter-Glo (AID 1117346;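 active = compounds that lower survival of DLD-1 colon cancer cells in the luminescence readout, no cutoff given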). The settings on record: DLD-1 viability, CellTiter-Glo luminescence; at 20 µM (top of the series).
Experiment [9] concerns Aerobactin synthetase IucA (Klebsiella pneumoniae). Kind of experiment: inhibition of K. pneumoniae IucA enzyme – biochemical, Tocris library, absorbance (AID 1345561; call rule not given here;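 note: 100% = enzyme without compound and 0% = no enzyme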). The conditions noted are these: purified IucA enzyme assay, absorbance (OD) read-out; stronger effect = lower value;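 tested at 8 µM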.
The nature of experiment [10]: viability loss with induced miR-34 in A549 – imaging, A549 dox-inducible miR-34, nuclei and caspase counts, primary screen (AID 1347080). The settings on record: A549 miR-34 inducible, Hoechst nuclei count, 48 h.
Experiment [11] in a line: galactose survival enhancers in mitochondrial complex I cybrids – cell-based, galactose medium, ATP luminescence, primary screen (AID 1645843;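 active = z-score of at least 1.8 in each of two replicates, scored against plate mean and spread of sample wells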;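 note: positive z means more ATP and so rescue of galactose-driven cybrid death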). The settings on record: complex I mutant cybrid cells, 72 h, stronger effect = higher value.
Experiment [12] can be described thus: P. berghei load reduction in hepatocytes – cell-based, HepG2, luciferase luminescence, HepG2 viability, primary screen (AID 624349; in the data active = parasite load remaining mostly below about 12%, no sharp cut-off; inactive = mostly above about 10%;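 note: 100% = mean of DMSO negative control wells on the same plate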). The conditions noted are these: P. berghei liver stage in HepG2, luciferase luminescence, concentration not given here; parasite load remaining: stronger effect = lower value; viability: measured here: HepG2 viability without parasites.
Experiment [13] can be described thus: MELAS cybrid and Rieske KO viability enhancers – cell-based, MELAS cybrids, Rieske KO mouse fibroblasts, CellTiter-Glo, primary screen (AID 1508586;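 active = mean z-score across replicates of 1.96 or higher in either the MELAS or the Rieske mutant cell line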;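 note: z relative to plate mean and SD of compound and empty wells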). The conditions noted are these: low glucose.
Experiment [14] in a line: viability loss in pontine glioma line – cell-based, SU-DIPG-XVII, MIPE5.0, CellTiter-Glo, qHTS, dose response (AID 1347060; cut-off not given, nearly all actives have AC50 up to about 26 µM). The settings on record: CellTiter-Glo ATP luminescence.
The nature of experiment [15]: viability loss in pontine glioma line – cell-based, SU-DIPG-XIII, MIPE4.0, CellTiter-Glo, qHTS, dose response (AID 1347061; cut-off not given, nearly all actives have AC50 up to about 37 µM;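 note: cells exposed to compound for 48 hours before readout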). The conditions noted are these: CellTiter-Glo ATP luminescence.
Experiment [16] is described as follows: growth inhibition of DIPG cells – cell-based, MIPE5.0 library, qHTS (AID 1347068; cut-off not given, nearly all actives have IC50 up to about 30 µM). The conditions noted are these: SU-DIPG-XXV viability. On the technique in general: In qHTS, concentration-response curves come from the screen itself.
Where [17] appears, read: stronger effect = lower value, cell number ratio, induced over uninduced.
Where [18] appears, read: measured here: relative caspase fold change +Dox/-Dox.
The mark [19] stands for this setting: measured here: total cells with miR-34 induction, stronger effect = lower value.
The mark [20] stands for this setting: measured here: total cells without miR-34 induction.

Regarding `CC[N+](CC)(CC)CCOc1ccc(/C=C/c2ccccc2)cc1`, the nuclear beta-catenin stimulation was 0.4% (inactive) in experiment [1] (at 10 µM) and -0.8% in experiment [1] (stimulation, at 2 µM). Besides, the insulin secretion stimulation in [2] is 1.3% (inactive). For the same compound, the viability decrease in experiment [3] is -35.4% (inactive). The tube area decrease in experiment [4] was 82.5% (active). Also, the GLP1 secretion stimulation in [5] was -1.8% (inactive). The inhibition of viability in [6] is 46.8% (inactive). Besides, the values for the viability decrease (inhibition) in [7] and in [8] were -6% (inactive) and 56.2% (active), respectively. Also, in experiment [9], the remaining activity is 112% (inactive). The fold change in [10] (setting [17]) was 1.12 (inactive) and 0.929 (inactive); in experiment [10] (setting [18]), 0.542 and 0.715. For the same compound, the cell count in experiment [10] (setting [19]) is 2640 and 2410; in experiment [10] (setting [20]), 2350 and 2590. The z-score in [11] was -1.29 (inactive) and -0.77 (inactive).

On to `CN=C(NC#N)Nc1ccc(C2=NNC(=O)CC2C)cc1` (configuration not stated), for which, in [12], the parasite load remaining was 25% (inactive). The viability in experiment [12] turned out to be 67%. The nuclear beta-catenin stimulation is -0.7% (inactive) in [1] (at 10 µM) and -0.1% in experiment [1] (stimulation, at 2 µM). Further, the insulin secretion stimulation in experiment [2] is 0.3% (inactive). The viability decrease in experiment [3] is -15.4% (inactive). Moreover, in experiment [4], the tube area decrease is -8.1% (inactive). Also, the GLP1 secretion stimulation in experiment [5] was -1.9% (inactive). Also, in experiment [6], the inhibition of viability is -3.9% (inactive). Further, the viability decrease (inhibition) in experiment [7] was 4.1% (inactive); in experiment [8], -10.5% (inactive). Further, in [9], the remaining activity was 117% (inactive). Besides, the fold change in experiment [10] (setting [17]) was 0.976 (inactive) and 0.925 (inactive) and 0.857 (inactive); in experiment [10] (setting [18]), 0.912 and 0.898 and 1.1. Also, the cell count in [10] (setting [19]) was 6170 and 8930 and 9670; in [10] (setting [20]), 6320 and 9660 and 11300. The z-score is 0.199 (inactive) in experiment [13] (MELAS cybrid survival, CellTiter-Glo 48 h, stronger effect = higher value); 0.162 in experiment [13] (Rieske KO mouse fibroblast survival, CellTiter-Glo 72 h); 0.095 (inactive) and 0.625 (inactive) in [11].

Regarding `CC1(C)Oc2ccc(C#N)cc2[C@@H](N2CCCC2=O)[C@@H]1O`, the nuclear beta-catenin stimulation in [1] (at 10 µM) was 0.9% (inactive); in experiment [1] (stimulation, at 2 µM) it was 0.1%. Besides, the insulin secretion stimulation in experiment [2] was 0.4% (inactive). Further, in experiment [3], the viability decrease is -2.5% (inactive). For the same compound, the tube area decrease in experiment [4] is -8.1% (inactive). Besides, the GLP1 secretion stimulation in experiment [5] is 3.2% (inactive). Besides, in experiment [6], the inhibition of viability was 17.9% (inactive). Also, the values for the viability decrease (inhibition) in experiment [7] and in experiment [8] were -2.4% (inactive) and 5.4% (inactive), respectively. Also, in experiment [9], the remaining activity was 118% (inactive). Besides, the fold change in [10] (setting [17]) is 0.905 (inactive); in [10] (setting [18]), 1.17. Besides, the cell count in [10] (setting [19]) was 9250; in experiment [10] (setting [20]) it was 10200. In experiment [11], the z-score is 0.27 (inactive).

`CC(C)OC(=O)c1cc2c(OCC(O)CNC(C)(C)C)cccc2[nH]1` (configuration not stated): the nuclear beta-catenin stimulation in experiment [1] (at 10 µM) is 0.4% (inactive); in experiment [1] (stimulation, at 2 µM), 5.8%. The insulin secretion stimulation in experiment [2] was 13.3% (inactive). For the same compound, in experiment [3], the viability decrease was 9.2% (inactive). In addition, the tube area decrease in experiment [4] was 1.9% (inactive). For the same compound, the GLP1 secretion stimulation in [5] is 4.8% (inactive). Moreover, the inhibition of viability in experiment [6] is 40.5% (active). In addition, the values for the viability decrease (inhibition) in experiment [7] and in [8] were 58.6% (active) and 7.6% (inactive), respectively. The remaining activity in experiment [9] is 116% (inactive). The figures for the fold change in experiment [10] (setting [17]) and in experiment [10] (setting [18]) were 0.915 (inactive) and 0.769, respectively. Further, the cell count was 9290 in [10] (setting [19]) and 10200 in experiment [10] (setting [20]). Besides, the z-score in [11] was -0.48 (inactive).

On to `COC(=O)[C@@H]1CC2=CC(=O)CC[C@]2(C)[C@@]23O[C@@H]2C[C@@]2(C)[C@@H](CC[C@@]24CCC(=O)O4)[C@H]13`, for which the nuclear beta-catenin stimulation in experiment [1] (at 10 µM) was -0.1% (inactive); in experiment [1] (stimulation, at 2 µM) it was 1.3%. Further, the insulin secretion stimulation in experiment [2] is -0.55% (inactive). The viability decrease in experiment [3] was -0.7% (inactive). For the same compound, in [4], the tube area decrease is 23.1% (inactive). Also, the GLP1 secretion stimulation in experiment [5] was -1.5% (inactive). Moreover, the inhibition of viability in [6] was -5.5% (inactive). Also, the viability decrease (inhibition) in experiment [7] is 24.4% (inactive); in experiment [8] it was -7.2% (inactive). For the same compound, the remaining activity in experiment [9] was 96.4% (inactive). Also, the outcome in experiment [14], in [15] and in experiment [16] was inactive. Moreover, the values for the fold change in experiment [10] (setting [17]) and in experiment [10] (setting [18]) were 0.96 (inactive) and 1.45, respectively. For the same compound, the cell count in experiment [10] (setting [19]) came out at 9220; in [10] (setting [20]), 9600. Further, in [11], the z-score was -0.005 (inactive).
